Broadly, the inhibition is the drop in the measured response relative to a control, in per cent.

Structures are written as SMILES. The whole screen tested about 1,000 compounds, of which about 260 (26%) were called active. No stated cut-off is given here; in the data, active means inhibition above about 21%; inactive means the rest. These entries were drawn from the full list.

In the assay the target is E3 ubiquitin-protein ligase UHRF1 (Homo sapiens) (UniProt Q96T88). Description: UHRF1 methylated DNA binding inhibitors, counter-screen for MBD2 inhibitor project, biochemical, TR-FRET, human UHRF1 (AID 720530).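 Further: UHRF1 SRA domain binding a labeled hemimethylated CpG hairpin DNA; 0% = vehicle only and 100% = reference inhibitor with vehicle.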 As to conditions: UHRF1 binding to methylated oligonucleotide, at 4.4 µM, stronger effect = higher value. Background: A counterscreen serves to expose hits that act by an unwanted route or on another target.
E3 ubiquitin-protein ligase UHRF1 (Homo sapiens), sequence (Q96T88 whole entry, looked up, the tested form may be a part): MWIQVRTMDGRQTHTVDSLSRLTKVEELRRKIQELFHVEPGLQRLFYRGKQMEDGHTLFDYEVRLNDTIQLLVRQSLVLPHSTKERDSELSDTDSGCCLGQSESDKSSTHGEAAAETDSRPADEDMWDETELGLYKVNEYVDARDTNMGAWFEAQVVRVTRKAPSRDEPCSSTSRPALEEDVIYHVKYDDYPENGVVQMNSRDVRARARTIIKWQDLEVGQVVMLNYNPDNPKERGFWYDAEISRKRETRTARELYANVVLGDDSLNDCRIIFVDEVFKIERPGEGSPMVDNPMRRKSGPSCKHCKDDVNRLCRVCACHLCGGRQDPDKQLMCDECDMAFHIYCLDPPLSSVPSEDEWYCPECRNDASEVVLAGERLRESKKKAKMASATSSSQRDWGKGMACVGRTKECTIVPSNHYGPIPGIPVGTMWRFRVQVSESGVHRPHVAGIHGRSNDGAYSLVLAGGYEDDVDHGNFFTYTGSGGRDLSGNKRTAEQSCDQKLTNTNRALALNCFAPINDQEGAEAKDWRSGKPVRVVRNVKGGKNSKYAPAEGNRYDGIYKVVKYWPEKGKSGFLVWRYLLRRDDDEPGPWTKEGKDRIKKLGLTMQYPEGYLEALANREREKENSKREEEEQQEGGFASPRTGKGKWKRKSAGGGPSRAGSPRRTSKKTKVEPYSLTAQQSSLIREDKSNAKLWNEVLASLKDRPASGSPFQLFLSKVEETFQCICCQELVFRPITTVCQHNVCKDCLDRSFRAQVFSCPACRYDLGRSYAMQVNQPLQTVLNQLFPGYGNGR
As to `COc1ccc(N2C(=O)/C(=C/c3ccco3)C(=O)NC2=S)cc1`, the inhibition is 97.2% (active). The figure for `O=C1NC(=O)N(Cc2ccco2)C(=O)/C1=C\c1ccc(-c2ccc(F)cc2)o1` is 12.8% (inactive); for `Cc1cc(/C=C2/C(=O)NC(=O)N(Cc3ccco3)C2=O)c(C)n1-c1ccc(C(=O)O)cc1` it is 15.7% (inactive).

The values are drawn from PubChem BioAssay AID720530 (The Scripps Research Institute Molecular Screening Center, 2013).
